Only some compounds are listed: those with a hit (about 1.6% of all), similar ones and a draw of the others.
p53ts 32C kill: p53ts cell cytotoxicity, permissive temperature | Potency, µM (titrated, usually from 46.1 µM), for the others: top-dose activity change, negative = cytotoxicity, actives largely listed as cytotoxic | H1299-p53A138V at 32C, ATP luminescence viability, 24 h | 0.93% of 130,000 active;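 also: 0% = DMSO and -100% = full killing by reference compound; nearly all actives have a fitted effect of over 55% in size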
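Cells: H1299 p53ts (A138V), 600/well, pre-incubated 16–30 h at 37C. Cpd up to 46 uM, 24 h, 32C. Readout: ATPlite luminescence, 20 min RT. Normalization: DMSO vs tamoxifen 100 uM. AC50 by Hill equation.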
Peg3 imprint: genomic imprint erasure induction; mouse ES Peg3-LacZ reporter, beta-gal luminescence, 40 h; 0.02% of 110,000 active; Potency, µM (highest dose often 60.7 µM), for the others: at the top dose activity change, positive = activation, hits mostly activators
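Imprint erasure is scored as LacZ activity from the silenced maternal Peg3 allele in feeder-free female ES cells cultured 40 h with LIF. Luminescence is normalized to in-plate negative controls and fitted to the Hill equation.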
p53ts 39C tox: cytotoxicity in p53ts cells at nonpermissive temperature | 1.5% of 130,000 active | H1299-p53A138V viability at 39C, ATP luminescence, 24 h | AID 902 | Potency, µM (titrated, usually from 46.1 µM), for inactives: top-dose activity change, negative = cell killing, most hits filed as cytotoxic; also: % is scaled to controls: 0 for no effect and ±100 for the full control effect; nearly all actives have a fitted effect of over 55% in size
* marks the source's active call; other numbers are inactive results; ? = inconclusive; nt = no result shown; [ ] = remark or other dose. Calls follow the shape of the dose curve; as a rule, active = well fitted curve in the direction sought with a large enough effect; inconclusive = small, poorly fitted or top-dose-only effect, or another doubt; inactive = no such curve, though single readings can be large; an effect the other way counts as inactive or inconclusive. Potency is read from the fitted curve at half-maximal effect.

SMILES	p53ts 32C kill	Peg3 imprint	p53ts 39C tox
O=C1C=C(NCCO)C(=O)c2cnccc21	3.2µM*	-72%	4µM*
COc1ccccc1CNC(=O)CCC1N=C2c3ccccc3N=C(SCC(=O)Nc3ccc(N(C)C)cc3)N2C1=O (centres undefined)	-5%	14%[10.9 µM]	-29%
CCC(Sc1nc2ccccc2c2nc(-c3ccccc3)nn12)C(=O)Nc1cccc(OC)c1 (centres undefined)	3%	-14%[10.9 µM]	-7%
Cc1cc(C)cc(N2CCn3c2nc2c3c(=O)n(Cc3ccc(Cl)cc3)c(=O)n2C)c1	7%	-16%[10.9 µM]	-22%
Cc1cccc(CCNC(=O)c2ccc3c(c2)nc2n3CCOC2)c1	?	-3%[10.9 µM]	13µM*
COc1cccc(NC(=O)Nc2cc(-c3cn4cccnc4n3)ccc2C)c1	?	-3%[10.9 µM]	-21%
CCN1CCN(Cc2ccccc2NC(=O)Nc2ccc(C)cc2)CC1	-18%	-11%	-9%
CCSc1ncc(Cl)c(C(=O)Nc2c(C(=O)Nc3cccc(C)c3)oc3ccccc23)n1	-2%	-4%[10.9 µM]	-1%
N=C1S/C(=C\c2ccc(-c3cccc(Cl)c3)o2)C(=O)N1c1nccs1	nt	nt	0%
CN(Cc1ccccc1)c1nc2c(c(=O)[nH]c(=O)n2C)n1C	-2%	-1%	9%
Cc1ccc(C(=O)Nc2ccc3c(c2)OCO3)o1	10µM*	-85%	?
CCc1ccc(NC(=O)c2ccc(F)c(S(=O)(=O)NC3CCCCCC3)c2)cc1	16%	-20%[10.9 µM]	-9%
Cc1cccc(Cn2c(N(C)Cc3ccccc3)nc3c2c(=O)[nH]c(=O)n3C)c1	6.3µM*	-46%	5µM*
CCOC(=O)c1sc(NC(=O)c2ccc(C)o2)nc1C	7.9µM*	-86%	7.9µM*
Fc1cc(Br)ccc1Nc1c2c(nc3nc(-c4cccs4)nn13)CCCC2	11%	9%[10.9 µM]	12%
COc1ccc(Nc2ncnc3c2cnn3-c2ccc(C)cc2C)cc1	-9%	-12%[10.9 µM]	-26%
Cc1ccc(N(Cc2cccs2)C(=O)c2ccccc2)cc1	-3%	-16%[10.9 µM]	-11%
Cc1csc(C(C#N)C(=O)c2cc3ccccc3o2)n1 (centres undefined)	5µM*	-59%	5µM*
Fc1ccc([C@H]2CCNCC2COc2ccc3c(c2)OCO3)cc1 (some centres undefined)	0%	-16%	-26%
C=C[C@@]1(C)CC(=O)[C@@]2(O)[C@@]3(C)[C@@H](O)CCC(C)(C)[C@@H]3[C@H](O)[C@H](OC(C)=O)[C@@]2(C)O1	-7%	-5%	-12%
COC1=CC(=O)C=C(OC)C1=O	?	-39%	16µM*
Cc1ccc(NC(=O)C2CCN(c3nnc(C)c4c(C)n(-c5ccccc5)nc34)CC2)cc1Cl	10%	2%[10.9 µM]	31%
CCc1nnc(SCc2ccc(F)cc2Cl)c2cc3sccc3n12	3%	-13%[10.9 µM]	7%
CC1=C(C(=O)OC2CCCCCC2)C(c2ccc(Cl)cc2)CC(=O)N1 (centres undefined)	2%	-9%[10.9 µM]	?
CN(C)CCN(Cc1ccco1)C(=O)c1oc2ccccc2c1NC(=O)c1cccc(F)c1	-8%	?	10µM*
SMILES	p53ts 32C kill	Peg3 imprint	p53ts 39C tox
CN(C(=O)c1cccc(N2C(=O)C3CC=CCC3C2=O)c1)C1CCCCC1 (centres undefined)	-9%	?	7%
O=C(Nc1ccc(C(F)(F)F)cc1)c1cc(S(=O)(=O)NC2CCCCC2)ccc1F	22%	-14%[10.9 µM]	10µM*
COc1ccc(-n2c(=O)c(-c3ccc(Cl)cc3)nc3cncnc32)cc1	3%	nt	2%
COC(=O)c1ccccc1NS(=O)(=O)c1cc2c3c(c1)CC(=O)N3CCC2	8%	4%[10.9 µM]	11%
Brc1ccc(-c2cn3cc(Cc4ccccc4)sc3n2)cc1	-27%	-6%[10.9 µM]	?
Cc1ccccc1-n1c(SCc2ccc(Cl)cc2)nc2[nH]ncc2c1=O	27%	-11%[10.9 µM]	-11%
Cc1c(C(=O)O)nnn1-c1ccccc1	-1%	2%	11%
COc1cccc(C(=O)Nc2cccc(OCc3cc(=O)n4cc(C)ccc4n3)c2)c1	4%	?	-12%
Cc1onc(-c2ccccc2)c1C(=O)Nc1nc2c(s1)CCCC2	3%	-12%	22%
Cc1ccc(NS(=O)(=O)c2ccc3[nH]c4c(c3c2)CCCCCC4)cc1C	-1%	2%[10.9 µM]	?
COC(=O)[C@@]1(Cc2ccc(OC)cc2)[C@@H]2C(=CC(=O)[C@H]2CC(=O)C(=O)N(C)C)CN1C(=O)c1ccccc1	66%	-25%	134%
COc1cc(Cl)c(C)cc1Nc1c2c(nc3ccccc13)CCC2	?	-19%[10.9 µM]	2µM*
CC(C)=CCC/C(C)=C/C=O	17%[1.84 µM]	-3%	8%
Cc1nn(C(C)(C)C)c(OC(=O)c2ccc3c(c2)OCO3)c1S(=O)(=O)c1ccccc1	-19%	12%	16µM*
Cc1ccc(Cn2ccn(CC(=O)Nc3c(C)cc(C)cc3C)c(=O)c2=O)cc1	2%	16%[10.9 µM]	-2%
CC1CCc2nc3ncn(CC(=O)Nc4cccc(C#N)c4)c(=O)c3cc2C1 (centres undefined)	-8%	-6%[10.9 µM]	-11%
COc1ccc(CNC(=O)C2CCN(c3nnc(C)c4c(C)n(-c5ccc(C)cc5)nc34)CC2)cc1	?	-8%[10.9 µM]	?
Cc1cccc(NC(=O)CSc2nnc3[nH]c(=O)cc(C)n23)c1C	-7%	14%[10.9 µM]	10%
COc1cc(NS(=O)(=O)c2ccc3oc(=O)c4ncn(C)c4c3c2)cc(OC)c1	-29%	8%[10.9 µM]	?
COc1ccc2c(c1)sc1nc(-c3ccccc3)cn12	0.63µM*	-93%	1.3µM*
COC(=O)Cn1c(=NC(=O)c2ccc3c(c2)OCCO3)sc2ccccc21	-4%	-5%[10.9 µM]	4%
CSc1cccc(-n2nnc(-c3nsc(NC(=O)c4cccs4)n3)c2C)c1	1%	-36%[10.9 µM]	13µM*
COc1ccc2c(c1)CC(C(=O)NCCc1ccc(S(N)(=O)=O)cc1)CO2 (centres undefined)	-2%	25%[10.9 µM]	-10%
CSc1ccc(/C=C/c2nc3ccccc3n2S(=O)(=O)c2ccc(F)c(C)c2)cc1	7.9µM*	-26%[10.9 µM]	4µM*
O=C(COc1ccccc1Cl)Nc1nc2c(s1)CCCC2	-15%	-14%[10.9 µM]	-18%
SMILES	p53ts 32C kill	Peg3 imprint	p53ts 39C tox
CCOc1ccc(/C=C/c2nc3ccccc3n2S(=O)(=O)c2cccc(Cl)c2)cc1	13µM*	23%[10.9 µM]	10µM*
Cc1ccc(-n2ncc3c(N(C)Cc4ccccc4)ncnc32)cc1	?	-12%[10.9 µM]	16µM*
O=C(NCc1ccccc1Cl)c1cccc(NC(=O)c2ccccc2)c1	nt	nt	6%
OC(COc1ccc(Br)cc1)CN1CCOCC1 (centres undefined)	1%	5%	3%
COc1ccc(-c2nc3ccccc3s2)cc1NC(=O)COc1ccc(C)cc1	-12%	?	-2%
Cc1cc(C(=O)CN2C(=O)c3ccccc3C2=O)c(C)n1Cc1cccs1	?	-67%	?
CCc1ccc(C(=O)CC2(O)C(=O)N(Cc3ccc(C)cc3)c3ccccc32)cc1 (centres undefined)	-3%	-20%[10.9 µM]	?
CCOC(=O)c1ccc(NC(=O)c2ccc3c(c2)CCN3S(=O)(=O)c2ccc(Cl)cc2)cc1	8%	-20%[10.9 µM]	-20%
O=C(C1CCN(c2ncnc3c2nc2n3CCCCC2)CC1)N1CCN(c2cccc(Cl)c2)CC1	3%	nt	nt
CCn1c2ccccc2c2cc(CN3CCN(Cc4ccc(OC)c(OC)c4)CC3)ccc21	-7%	-16%[10.9 µM]	25µM*
Cc1ccc2c(c1)c1c(c(=O)n(-c3ccccc3)c(=O)n1CC(=O)c1ccc(F)cc1)n2C	5%	26%[10.9 µM]	1%
Cc1ccc2nc(-c3ccc(SCC(=O)O)nc3)[nH]c2c1	-12%	-66%	-15%
COc1ccc(NC(=O)C2CCCN(c3nnc(C)c4c(C)n(-c5ccccc5)nc34)C2)cc1Cl (centres undefined)	?	-15%[10.9 µM]	10µM*
CC1CCN(CCNC(=O)c2ccc(Cn3c(SCc4ccccc4)nc4cccnc43)cc2)CC1	?	-18%[10.9 µM]	10µM*

Assay outcomes from PubChem.
